Results as given in PubChem BioAssay (NCI).
Compounds without any hit were thinned out: in the full panel of roughly 83,000, 20% have a hit.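 Assay: single dose, 48 h. Readout: percent growth (0 = no net growth; negative = cell death). Active: <10.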 Unmarked numbers belong to inactive results. The source made the active and inactive calls.

Assays:
Assay in all cases: NCI-60 one-dose screen, 48 h (100 = growth as untreated, 0 = no growth, -100 = all killed)
Settings in all cases: 10 µM unless noted
NCI-H23 lung = system: NCI-H23 lung
NCI-H226 lung = system: NCI-H226 lung
NCI-H322M lung = system: NCI-H322M lung
HOP-62 NSCLC = system: HOP-62 NSCLC
NCI-H460 lung = system: NCI-H460 lung
HOP-92 NSCLC = system: HOP-92 NSCLC
NCI-H522 lung = system: NCI-H522 lung
A549/ATCC NSCLC = system: A549/ATCC NSCLC
786-0 renal = system: 786-0 renal
COLO 205 colon = system: COLO 205 colon

Row | SMILES | growth (NCI-H23 lung) | growth (NCI-H226 lung) | growth (NCI-H322M lung) | growth (HOP-62 NSCLC) | growth (NCI-H460 lung) | growth (HOP-92 NSCLC) | growth (NCI-H522 lung) | growth (A549/ATCC NSCLC) | growth (786-0 renal) | growth (COLO 205 colon)
1 | N#Cc1c(-c2ccc(Cl)cc2)nc(NN=Cc2cccc(Cl)c2)nc1N1CCOCC1 | 101% | 91.6% | 88.7% | 92.7% | 91.6% | 89.3% | 94.5% | 81.9% | 70.1% | 61%
2 | Cc1cc(N2CCOCC2)nc(N(CCCNc2ccnc3cc(Cl)ccc23)Cc2ccc3c(c2)OCO3)n1 | 13.5% | 13.8% | 21.4% | -17.6% (active) | -11.5% (active) | -25.8% (active) | -66.4% (active) | 2.51% (active) | -79% (active) | -58.5% (active)
3 | O=c1[nH]c(CN2CCN(c3ccccc3)CC2)nc2c(Br)cc(Br)cc12 | 98.4% | 93.4% | 112% | 101% | 100% | 131% | 103% | 101% | 103% | 104%
4 | CC1(C)CC[C@]2(CO)CC[C@]3(C)C(=CC[C@@H]4[C@@]5(C)CCNCC(C)(C)[C@@H]5CC[C@]43C)[C@@H]2C1 | 88.4% | 106% | 68.9% | 99.3% | 49.5% | 64.2% | 70.7% | 85.6% | 84.6% | -44.1% (active)
5 | CCOC(=O)C1=C(c2ccccc2)N=C2N(c3ccccc3)N=C(C(C)=O)N2C1c1ccc(Br)cc1 (stereo not given) | 94.3% | 96.1% | 95.3% | 103% | 98% | 89.5% | 95.3% | 91.2% | 100% | 124%
6 | C=CCn1c(SCC(=O)Nc2ccc(C(=O)/C=C/c3cc(OC)c(OC)c(OC)c3)cc2)nnc1-c1cc(-c2ccc(S(N)(=O)=O)cc2)nc2ccccc12 | 88.9% | 90.7% | 105% | 111% | 94.9% | 96.9% | 92.7% | 107% | 101% | 109%
7 | O=C(/C=C\c1ccc(O)c(O)c1)c1ccccc1O | 86.5% | 71.4% | 79.7% | 98.7% | 61.5% | 55.6% | -61.3% (active) | 55.7% | 100% | 80.6%
8 | COC12C=C/C(=C(/C(=O)OCc3ccccn3)C(=O)CCCCCCCCC3(OC)C=C/C(=C(/C(=O)OCc4ccccn4)C(=O)CCCCCCCC1)O3)O2 | -37.4% (active) | -69.4% (active) | -60% (active) | 20% | -15.5% (active) | -59% (active) | -12.9% (active) | 9.81% (active) | -72.5% (active) | -15.6% (active)
9 | COc1ccc(-c2cc(-c3ccc(Cl)cc3)c(C#N)c(=O)n2CCCCC(=O)NO)cc1 | 84.9% | 77.2% | 77.3% | 66.5% | 99.1% | 87.2% | 58.8% | 82.7% | 80.2% | 86.3%
10 | C=C(C)[C@@H]1CCC[C@]2(C(=O)OC)CC[C@]3(C)[C@@H](CC[C@@H]4[C@@]5(C)CCCNC(C)(C)[C@@H]5CC[C@]43C)[C@@H]12 | 96% | 84.4% | 79.6% | 85.5% | 94.4% | 70.7% | 91.8% | 91.9% | 90.1% | 76.1%
11 | Cn1nc(-c2ccc(Cl)cc2)nc2c(=O)n(C)c(=O)nc1-2 | -45% (active) | -51.4% (active) | -68.5% (active) | -72.9% (active) | 0.75% (active) | -28.9% (active) | -75.4% (active) | -25.2% (active) | -82.2% (active) | -90.6% (active)
12 | COc1cc(/C=C/C(=O)c2ccc(-n3cc(CN4CCN(c5cc6c(cc5F)c(=O)c(C(=O)O)cn6C5CC5)CC4)nn3)cc2)cc(OC)c1OC | 77.6% | 74.8% | 88.8% | 85.4% | 85.9% | 88% | 88% | 90.5% | 72.2% | 112%
13 | O=C(N/N=C/c1ccccc1Cl)c1ccccc1Nc1ccnc(C(F)(F)F)c1 | 16% | 3.35% (active) | 6.53% (active) | 1.91% (active) | 3.5% (active) | -17.1% (active) | -20.5% (active) | 7.28% (active) | -30.4% (active) | -38% (active)
14 | CC/C(=C(/c1ccc(Cl)cc1)c1ccc(OCCN2CCCCCC2)cc1)c1ccccc1 | 77.5% | 97.6% | 107% | 103% | 56.4% | 80.3% | 89.6% | 59.5% | 85.2% | 37%
15 | O=C(/C=C/c1ccc([N+](=O)[O-])cc1)c1cccc(Nc2nc(Nc3ccccc3)nc(Nc3ccccc3)n2)c1 | 60.9% | 82.6% | 75.9% | 69.2% | 81.1% | -2.76% (active) | 78.7% | 72.7% | 70.5% | 65.1%
16 | COc1cc2cc(Oc3ccc(NC(=O)Nc4ccc(Cl)c(Cl)c4)cc3)c(C)nc2cc1OCCN1CCCCC1 | 107% | 77.7% | 104% | 107% | 102% | 75.1% | 102% | 86.9% | -70% (active) | 112%
17 | COc1ccc(N2C(=O)/C(=C/C(Cl)=C/c3ccc([N+](=O)[O-])cc3)SC2=S)cc1 | -1.85% (active) | -31% (active) | 31.2% | -9.71% (active) | 0.356% (active) | -33.8% (active) | -42.5% (active) | -0.282% (active) | -77.7% (active) | -36% (active)
18 | COc1c(O[C@@H]2OC(CO)[C@H](O)[C@H](O)C2O)cc2oc3cc(O)c(CC=C(C)C)c(O)c3c(=O)c2c1CC=C(C)C (stereo not given in full) | 93.5% | 86.6% | 103% | 79% | 101% | 81.1% | 64.6% | 97.4% | 106% | 96.3%
19 | COc1ccc(C(=O)/C=C/c2ccc(C)cc2)cc1S(N)(=O)=O | 77.4% | 83% | 36.1% | 78.1% | 53.5% | 41.2% | 43.1% | 43.6% | 40.8% | 95.8%
20 | CN1CCN(Cc2ccc(NC(=O)c3cncc(C#Cc4c(N)ncc5ccccc45)c3)cc2C(F)(F)F)CC1 | -59.1% (active) | -11.8% (active) | -37% (active) | -83.7% (active) | -71.5% (active) | -59.2% (active) | -83.9% (active) | -87.7% (active) | -80.8% (active) | -90.4% (active)
21 | CCCc1cc(CCC)n2nc(N)nc2n1 | 103% | 94.8% | 97.9% | 97.5% | 110% | 106% | 109% | 112% | 97.1% | 103%
22 | CC(C)c1nc(N(C)S(C)(=O)=O)nc(-c2ccc(F)cc2)c1/C=C/C(=O)C[C@@H](O)CC(=O)O | 99.8% | 113% | 90% | 95.8% | 108% | 84.2% | 71.4% | 89.5% | 106% | 112%
23 | CCOC(=O)c1cnc2sc(-c3ccc(OC)cc3)nc2c1Cl | 82% | 99.2% | 89.2% | 112% | 100% | 94.7% | 97.8% | 106% | 115% | 123%
24 | O=C(/C=C/c1ccc(Cl)cc1)c1ccc(Nc2ccnc3cc(Cl)ccc23)cc1 | 71.1% | 111% | 89.6% | 72.2% | 133% | 15.2% | 88.3% | 62.7% | 62.8% | 107%
25 | COc1ccc2c(c1)c(-c1nc(-c3cn(C)c4ccncc34)cs1)cn2C | 92.2% | 113% | 95.7% | 94.7% | -64.5% (active) | 81.8% | 87.3% | 2.44% (active) | 84.8% | 92.6%
26 | O=C(OCC(O)C(=O)NC12CC3CC(CC(C3)C1)C2)c1cccc(Br)c1 (stereo not given) | 103% | 97.5% | 102% | 96.9% | 108% | 90.1% | 91.9% | 91.9% | 102% | 105%
